The values below come from PubChem BioAssay.

A number with no mark means an inactive call.

The test is described as follows: growth of efflux-deficient E. coli DRC39 – strain DRC39, OD650, 48 h, E. coli filamentation inducers, primary screen (AID 1179).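 Also: screen aims at cell division blockers that make cells filament.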 As to conditions: E. coli DRC39 delta-acrAB growth, higher = more signal, called active from +8 up or from −8 down.
With `CCOC(=O)C[C@H]1[C@H](OC(=O)Cc2ccc3c(c2)OCO3)[C@@H](NC(=O)CC(C)C)c2cc(OCCCO)ccc2N1C(=O)Cc1ccc(OC)cc1`, the z-score is 0.629.
Then `CCOC(=O)C1=C[C@@H](c2ccccc2)N(S(=O)(=O)c2ccc(C)cc2)[C@H]1c1ccccc1Cl`, with -0.591; and `C[N+](C)(C)CCCC[C@@H]1NC(=O)[C@H]2C[C@@H](C(=O)NCCCCCCN)[C@@H](c3ccc(O)cc3)N2C1=O`, with -0.185.
Then `C=C(COC)C(=O)CC[C@@H](OC(=O)c1cccnc1)c1ccc(OCCO)cc1`, with 0.441; and `COC(=O)[C@@]1(Cc2ccc(OC)cc2)[C@H]2c3cc(C(=O)N4CCCC4)n(Cc4c(-c5ccccc5)noc4C)c3C[C@H]2CN1C(=O)c1ccccc1`, with -0.57.
`COCCCNC(=O)[C@]1(CCS(=O)(=O)c2ccccc2)N=C(c2ccc(OCCCO)cc2)O[C@@H]1c1ccccc1CN=[N+]=[N-]`: the z-score is 0.748.
For `COC(=O)[C@@]1(Cc2ccc(F)cc2)[C@H]2c3cc(C(=O)N(C)C)n(CCc4ccc(O)c(OC)c4)c3C[C@H]2CN1C(=O)c1ccccc1` the value was -0.574.
Then `COC(=O)[C@@]1(Cc2ccccc2)[C@H]2c3cc(C(=O)N(C)C)n(CCN4CNCC4=O)c3C[C@H]2CN1C(=O)c1ccccc1`, with -0.217.
For `O=C1O[C@H](c2ccccc2)[C@H](c2ccccc2)N2[C@H]1[C@@H](C(=O)Nc1nc3ccccc3s1)[C@]1(C(=O)Nc3ccc(C#CCCO)cc31)[C@H]2c1ccc(O)cc1` the value was 0.145; for `COC(=O)c1cn(C[C@@H](Cc2ccccc2)NC(=O)N[C@H](CO)CCc2oc(C(C)=O)c(C(=O)OC)c2C(=O)OC)nn1`, 0.604.
For the molecule `COCCOC(=O)N1C(=O)[C@@]2(c3cc(C#CC4=CCCCC4)ccc31)[C@H](C(=O)N1CCCCCCC1)[C@H]1C(=O)O[C@H](c3ccccc3)[C@H](c3ccccc3)N1[C@@H]2c1ccc(O)cc1`, the z-score was -0.863.
For `CCOC(=O)C[C@H]1[C@H](OC(=O)c2ccccc2-c2ccccc2)[C@@H](NC(=O)C2CCCCC2)c2cc(OCCCO)ccc2N1C(=O)Cc1ccc(OC)cc1` the value was -0.657; for `COc1ccc(-c2cc3c(c(CCc4ccccc4)n2)[Si](C(C)C)(C(C)C)OC3)cn1`, 0.469; for `COC(=O)[C@@]1(Cc2ccccc2)[C@H]2c3cc(C(=O)N(C)C)n(CCc4ccc(O)c(OC)c4)c3C[C@H]2CN1C(=O)c1ccccc1`, -0.253.
`COC(=O)Cn1c(C(=O)N(C)C)cc2c1C[C@H]1CN(C(=O)c3ccccc3)[C@@](Cc3ccc(F)cc3)(C(=O)OC)[C@@H]21`: the z-score was -0.582.
For `C=CCNC(=O)[C@H]1[C@@H]2C(=O)O[C@@H](c3ccccc3)[C@@H](c3ccccc3)N2[C@@H](c2ccc(O)cc2)[C@]12C(=O)N(C(=O)OCCOC)c1ccccc12` the value was -1.08; for `CC(C)N1C(=O)c2ccccc2[C@@H](C(=O)NC2CC2)[C@@H]1c1ccc(CO)cc1`, -0.452; for `O=C1N(Cc2ccccc2)Cc2ccccc2[C@@H]2OC(c3ccc(OCCCO)cc3)=N[C@]12CCS(=O)(=O)c1ccccc1`, -0.286.
For `CC(C)C(=C=CC[C@H](O)c1ccc(OCCO)cc1)C[C@H](O)c1ccccn1` the value was 0.879; for `COC(=O)c1nc2oc1CC[C@@H](CO)NC(=O)N(C)Cc1cnnn1C[C@H](Cc1ccccc1)NC2=O`, 1.12.
Consider `CCOC(=O)C[C@H]1[C@H](OC(=O)Cc2ccc3c(c2)OCO3)[C@@H](NC(=O)Cc2ccc(OC)cc2)c2cc(OCCCO)ccc2N1C(=O)c1ccc2ccccc2n1`, for which the z-score is 2.12.
Then `CCCCCCCCCCC(O)C1C=CC2C(=O)N(C)C(=O)C2N1NC(=O)OC(C)(C)C` (stereo unspecified), with -1.45.
For `O=C1NC(=O)C2C1C=CC(C(O)c1c(F)cccc1Cl)N2Nc1ccc(Cl)cc1Cl` (stereo unspecified), the z-score was -1.44.
For the molecule `O=C1O[C@H](c2ccccc2)[C@H](c2ccccc2)N2[C@H]1[C@@H](C(=O)Nc1nc3ccccc3s1)[C@]1(C(=O)Nc3ccc(C#CC4(O)CCCCCC4)cc31)[C@H]2c1ccccc1OCCO`, the z-score is -0.508.
Then `CC(C)[Si](C#C[Si](C(C)C)(C(C)C)C(C)C)(O[C@H](C)c1cn([C@H](CO)Cc2ccccc2)nn1)C(C)C`, with 1.19.
For `COCCCNC(=O)[C@@]1(Sc2ccc(C)cc2)CC(=O)N(C2CCCCC2)[C@@H]1c1ccc(CO)cc1` the value was -0.195.
With `O=C1C2C=CC(C(O)c3ccccc3)N(Nc3ccccc3F)C2C(=O)N1c1ccccc1` (stereo unspecified), the z-score was 0.206.
For `CCC[C@@H]1C[C@@]1(CCC)[C@@H](NC(=O)OCc1ccccc1)c1ccc(-c2ccccc2)cc1` the value was 0.492; for `N#Cc1ccc(C(O)C2C=CC3C(=O)N(c4ccccc4)C(=O)C3N2Nc2ccccc2)cc1` (stereo unspecified), 0.0165.
As for `C=CCC(OC(C)=O)[C@@H]1[C@@H](N(Cc2ccc(-c3ccccc3)cc2)C(=O)Cc2ccc(F)cc2)c2cc(OCCCO)ccc2N1C(=O)Cc1ccc(OC)cc1` (stereo partly specified), the z-score is -0.14.
For `COc1ccc([Si](C)(C)[C@@H]2[C@@H](CC(=O)N(CCO)Cc3ccccc3)O[C@]3(C(=O)N(c4ccccc4)c4ccccc43)[C@H]2C)cc1` the value was 1.1; for `COC(=O)[C@@]1(Cc2ccccc2)[C@@H]2C(=CC(=O)[C@H]2CC(=O)C(=O)N(C)C)CN1C(=O)c1ccccc1`, -0.0631; for `CN(C)C(=O)[C@@]1(Cc2ccccc2CN=[N+]=[N-])N=C(c2ccc(OCCCO)cc2)O[C@H]1c1ccccc1CN=[N+]=[N-]`, -0.435.
Then `CCOc1cc(C(O)C2C=CC3C(=O)N(c4ccccc4)C(=O)C3N2Nc2ccc(C#N)cc2)ccc1O` (stereo unspecified), with -0.245.
For `COc1ccc([Si](C)(C)[C@@H]2[C@@H](CC(=O)N3Cc4ccccc4C[C@H]3CO)O[C@]3(C(=O)N(Cc4cccc(N5C(=O)c6cccc7cccc5c67)c4)c4ccccc43)[C@H]2C)cc1` the value was -0.143.
Take `COc1ccc(-c2nc(-c3ccccc3)c3c(c2C)CO[Si]3(C(C)C)C(C)C)cn1`: the z-score was -0.329.
